High-throughput results from PubChem BioAssay.
This is a sample that favours compounds with a hit; in the whole collection about 11% have one here.
BAZ2B inh – BAZ2B (human) inhibition; AlphaScreen BAZ2B-H3K14Ac peptide displacement; Potency, µM (doses to about 114 µM), for inactives: at the highest dose activity change, negative = inhibition, hits mostly inhibitors; 360,000 tested, 4.4% active; also: % is scaled to controls: 0 for no effect and ±100 for the full control effect; nearly all actives have a fitted effect of over 60% in size
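In this displacement format the biotinylated H3(5-23) peptide acetylated at Lys14 serves as ligand at 50 nM, with BAZ2B at 50 nM in PBS pH 7.4 containing 0.01% Tween-20. Donor and acceptor beads are 10 ug/mL final.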
JMJD2A Tudor inh – blocks the human JMJD2A Tudor domain; O75164; AlphaScreen JMJD2A-Tudor / H3K4me3 peptide binding; Potency, µM (series often up to 114 µM), without a hit: top-dose activity change, negative = inhibition, most hits filed as inhibitors; 390,000 tested, 4.4% active; AID 504339; also: % is scaled to controls: 0 for no effect and ±100 for the full control effect; nearly all actives have a fitted effect of over 50% in size
G9a inh – G9a (human) methyltransferase inhibition; Q96KQ7; G9a H3K9 monomethylation, AlphaScreen, 2 h; Potency, µM (series often up to 102 µM), for the others: at the highest dose activity, negative = inhibition, usual class: inhibitors; 350,000 tested, 8.8% active; AID 504332; also: % is scaled to controls: 0 for no effect and ±100 for the full control effect; nearly all actives have a fitted effect of over 75% in size
Target sequence (Q96KQ7 913-1193 limits assumed): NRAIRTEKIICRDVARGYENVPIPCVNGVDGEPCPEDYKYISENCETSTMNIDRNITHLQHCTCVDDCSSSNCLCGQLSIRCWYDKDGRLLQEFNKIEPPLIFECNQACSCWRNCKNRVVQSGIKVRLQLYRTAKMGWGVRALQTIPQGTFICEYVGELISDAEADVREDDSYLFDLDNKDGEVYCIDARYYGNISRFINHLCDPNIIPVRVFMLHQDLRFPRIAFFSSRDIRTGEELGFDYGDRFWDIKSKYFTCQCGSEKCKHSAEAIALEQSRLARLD
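Readings reflect AlphaScreen signal from monomethyl-H3K9 antibody detection. HMT at 20 nM; substrate b-H3K9 500 nM; cofactor SAM 20 uM; 2 h RT reaction; compounds tested as titrations in qHTS with 15 min preincubation.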
L3MBTL1 block – L3MBTL1 (human) inhibition; Potency, µM (top dose mostly 57.1 µM), for inactives: at the top dose activity, negative = inhibition, hits mostly inhibitors; 230,000 tested, 0.66% active; Q9Y468; AlphaScreen L3MBTL1–H3K9me1 peptide binding; AID 485360; also: % is scaled to controls: 0 for no effect and ±100 for the full control effect; nearly all actives have a fitted effect of over 60% in size
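L3MBTL1 50 nM + b-AHA-H3(1-15)K9me1 75 nM, 30 min RT; compound added, 30 min RT; streptavidin donor/Ni-chelate acceptor beads 10 ug/mL each final, 30 min RT dark; AlphaScreen read.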
HP1b chromo inh – blocks HP1-beta chromodomain binding to methylated histone tails. AlphaScreen HP1-beta / biotin-H3K9me3 peptide binding. P83916. AID 540317. Potency, µM (titrated, usually from 114 µM), without a hit: top-dose activity change, negative = inhibition, actives largely listed as inhibitors. 390,000 tested, 0.56% active; also: nearly all actives have a fitted effect of over 70% in size
Target sequence (P83916 whole entry, looked up): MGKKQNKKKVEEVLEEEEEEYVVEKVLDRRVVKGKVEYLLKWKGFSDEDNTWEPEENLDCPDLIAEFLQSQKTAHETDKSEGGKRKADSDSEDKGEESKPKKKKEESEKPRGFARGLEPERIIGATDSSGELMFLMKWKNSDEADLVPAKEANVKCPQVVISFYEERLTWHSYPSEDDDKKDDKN
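AlphaScreen: HP1-beta (50 nM) preformed 30 min with biotin-H3(1-18)K9me3 peptide (50 nM) in PBS pH 7.4, 0.01% Tween-20. Compound added for 30 min at RT, then streptavidin donor/nickel chelate acceptor beads (10 ug/mL) for 30 min.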
* marks the source's active call; other numbers are inactive results; u = inconclusive; x = not tested or not shown; [ ] = remark or other dose. Calls follow the shape of the dose curve; as a rule, active = well fitted inhibition curve with a large enough effect; inconclusive = small, poorly fitted or top-dose-only effect; inactive = no such curve, though single readings can be large or run the other way. Potency is read from the fitted curve at half-maximal effect.

SMILES	BAZ2B inh	JMJD2A Tudor inh	G9a inh	L3MBTL1 block	HP1b chromo inh
COc1ccc(C)cc1NS(=O)(=O)c1ccccc1	x	-1%	x	x	16%[57 µM]
O=C(NCCCN1CCCC1=O)c1cccs1	0%	-10%	-4%[12.7 µM]	x	12%
C=CCOc1c(Br)cc(CNCCCN2CCOCC2)cc1OC	0%	-4%	x	4%	42%
CCOc1cc(/C=C(/C#N)c2nc3ccccc3[nH]2)ccc1OCc1ccc(C(=O)O)o1	u	-23%	71µM*	-28%	17%
CC(CNC(=O)c1cncc(O)c1)NC(=O)c1cncc(O)c1 (configuration not stated)	u	50µM*	45µM*	-7%	9%
COc1ccc(NC(=S)N2c3ccccc3CC2C)cc1OC (configuration not stated)	-37%	-28%	50µM*	u	-5%
Cc1cccc(N2CN=c3s/c(=C\c4ccccn4)c(=O)n3C2)c1	-5%	-12%	22%	-6%	45%
O=C(NCc1ccccn1)c1nn(-c2ccccc2Cl)nc1CO	-2%	-6%	0%[59 µM]	x	30%
CCOC(=O)c1cnc2c(C)cccc2c1Nc1ccc(N2CCOCC2)cc1	14µM*	x	28µM*	u	x
CN(C)C(=O)CN1C(=O)c2cccc3cccc1c23	25%	1%	x	33%	35%
CCOc1ccccc1NC(=O)CCS(=O)(=O)c1ccc2c(c1)oc(=O)n2C	11%[57.1 µM]	-8%	-6%[59 µM]	x	40%
O=C(COC(=O)/C=C/c1cccc(Cl)c1Cl)Nc1ccc2[nH]c(=O)[nH]c2c1	12%	-14%	u	5%	22%
CCN(CC)S(=O)(=O)c1cc(NC(=O)Cn2ncc(Cl)c(Cl)c2=O)ccc1C	-18%	-7%[11.4 µM]	0%	18µM*	25%
CCCCn1c(-c2csc3ccccc23)n[nH]c1=S	-2%	u	1.4µM*	x	22%
CCOC(=O)C(=O)Nc1sc(C(=O)N(CC)CC)c(C)c1C#N	-20%	-23%	50µM*	1%	57%
COc1cc(CNC(=O)c2ccc3c(c2)c(C)c(C)n3Cc2cccc(C)c2)cc(OC)c1OC	u	u	-48%[59 µM]	x	20%
COc1ccc(CCNC2CC(=O)N(CCc3ccc(OC)c(OC)c3)C2=O)cc1OC (configuration not stated)	u	-16%	-29%[12.7 µM]	x	0%
Cc1ccc(C(=O)NNC(=S)Nc2cccc(Cl)c2Cl)cc1[N+](=O)[O-]	-23%	-7%	5%[12.7 µM]	x	-7%
O=S(=O)(NCC1CCCN(Cc2ccccc2O)C1)c1cccc2cccnc12 (configuration not stated)	-17%	-12%	71µM*	x	41%
COc1ccc(-c2cc(C(C)=O)c(C)n2CCC(=O)NCc2ccc(F)cc2)cc1	79µM*	-17%	u	x	34%
CCN(C(=O)CN(C)S(=O)(=O)c1ccc2c(c1)c(=O)n(C)c(=O)n2C)c1ccc(OC)cc1	-17%	-2%	-4%[59 µM]	x	29%
COc1ccc(CN(CC(=O)NC2CCCC2)C(=O)c2ccc(-c3ccccc3)[nH]2)cc1	28µM*	u	u	u	-19%
CCSC1=NC2(CCN(C(=O)NC3CCCCC3)CC2)N=C1c1ccc(OC)cc1	19%[57.1 µM]	-21%	-5%[59 µM]	x	31%
Cc1ccc2nc(SCC(=O)Nc3ccc(C)c([N+](=O)[O-])c3)[nH]c2c1	u	-25%	11µM*	-14%	1%
CCOc1ccc(Cc2nnc(SCC(=O)c3ccc(OC)cc3)o2)cc1	-1%	6%	u	10%	35%
SMILES	BAZ2B inh	JMJD2A Tudor inh	G9a inh	L3MBTL1 block	HP1b chromo inh
CCOc1ccc(NC(=O)Cn2nc(SC)c(S(=O)(=O)c3ccccc3)c2N)cc1	-20%	-32%	-28%[59 µM]	x	u
Cc1cc(C)cc(N(C)S(=O)(=O)c2nnc(NC(=O)COc3ccc(Cl)cc3)s2)c1	-10%	-28%	-38%[59 µM]	x	9%
Cc1cc(NC(=O)CN2C(=O)CC(c3ccco3)Sc3ccccc32)no1 (configuration not stated)	-30%	u	13µM*	-18%	-11%
CCOC(=O)c1c(NC(=O)c2cc(-c3cccc(OC)c3)on2)sc2c1CCCC2	-1%	3%	8.9µM*	x	u
C=CCn1c(Cc2ccccc2)n[nH]c1=S	-5%	3.5µM*	x	u	23%
CC(O/N=C(\N)c1ccccc1)C(=O)Nc1cccc(C(F)(F)F)c1 (configuration not stated)	x	-2%	x	-1%	48%
CCN1CCN(C(=S)NC(=O)/C=C/c2cccs2)CC1	-3%	-10%	50µM*	16%	28%
